Hit rate of the full screen: of about 420,000 compounds, about 64,000 (15%) were called active. Inconclusive results (about 27%) are left out. Calls come from the whole dose curve; as a rule, active = well fitted inhibition curve with a large enough effect; inconclusive = small, poorly fitted or top-dose-only effect; inactive = flat fitted curve, though single readings scatter. The list is a sample of the results. Entries that show only a call come without a potency.
Assay: qHTS for Inhibitors of human tyrosyl-DNA phosphodiesterase 1 (TDP1): qHTS in cells in absence of CPT; note: nearly all actives have a fitted effect of over 55% in size
Conditions: DT40 Tdp1-/- hTDP1 cells, no CPT, ATP luminescence, 48 h; activity change, negative = growth inhibition: at 46.2 µM (top of the series)
How it was run: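 Chicken DT40 Tdp1-/- cells complemented with human TDP1, screened without camptothecin (DMSO vehicle only), 400 cells/well. Compounds pin-transferred, cells incubated at 37 °C for at least 48 hr. Growth read as ATP-dependent luminescence (CellTiter-Glo, 30 min at RT).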
For `Cc1ccc(Cc2c(C)nc3nc(SCC(=O)NCCN4CCOCC4)nn3c2C)cc1`, the Potency was “inactive”.
In the case of `CCN(CC(=O)Nc1ccc2c(c1)OCO2)S(=O)(=O)c1ccccc1`, the Potency is reported as “inactive”.
For `CCN(CC)CC(=O)c1c[nH]c2ccc(OC)cc12`, the Potency was “inactive”.
With `CCOc1ccc(NC(=O)CSc2c3c(nc4ccccc24)CCCC3)cc1` the Potency was 16.4 µM (active).
With `COc1ccc(-c2nc(S(=O)(=O)c3ccccc3)c(N3CCCCC3)o2)cc1` the Potency was 18.4 µM (active).
With `Cc1ccc(NC(=O)c2ccc(Oc3ncccn3)cc2)cc1` the Potency was “inactive”.
With `CCN(C(=O)Cn1cc(S(=O)(=O)N2CCN(c3ccccc3F)CC2)c2ccccc2c1=O)c1ccc(C)c(C)c1` the Potency was 10.3 µM (active).
For `Cc1cccc(N(C(=O)Cn2nnc(-c3ccc(C)o3)n2)C(C(=O)NC2CCCC2)c2ccncc2)c1` (stereo not given), the Potency was “inactive”.
With `COc1ccc(-c2[nH]ncc2CN(C)Cc2cc(C)[nH]n2)c(F)c1` the Potency was “inactive”.
In the case of `CC(=O)Nc1ccc(/C=N/NC(=O)c2cccs2)cc1`, the Potency is reported as “inactive”.
In the case of `COc1cc(/C=C/C(=O)OCC(=O)NC2CC2)cc(OC)c1OC`, the Potency is reported as “inactive”.
For `CCOCCc1c(O)nc(SCC(=O)NCc2ccco2)[nH]c1=O`, the Potency was “inactive”.
In the case of `COc1ccc(C)cc1S(=O)(=O)N(CC(=O)Nc1cccc([N+](=O)[O-])c1)c1ccc(C)cc1`, the Potency is reported as 13 µM (active).
With `Cc1ccc(S(=O)(=O)N2CCN(C(=O)N3CCOCC3)CC2)c(C)c1` the Potency was “inactive”.
In the case of `Cc1ccc(N(C)C(=O)C2CCN(S(=O)(=O)c3ccc4c(c3)CCCN4C(=O)C3CCC3)CC2)cc1`, the Potency is reported as 16.4 µM (active).
For `CCOC(=O)c1c(NC(=O)c2cccs2)sc(C)c1C`, the Potency was “inactive”.
For `CC(=O)c1ccc(-c2cnc3c(NC=O)cc(-c4cccc(NS(C)(=O)=O)c4)cn23)cc1`, the Potency was 20.6 µM (active).
With `COc1ccc(NC(=O)/C(N=Nc2cccc(S(=O)(=O)Nc3ccc(SC(F)F)cc3)c2)=C(\C)O)cc1` the Potency was “inactive”.
With `O=C(CSc1nc2ccccc2s1)Nc1ccc(C(=O)O)cc1` the Potency was “inactive”.
With `CCOc1ccc(N2CC(C(=O)NCCN3C(=O)S/C(=C\c4cccnc4)C3=O)CC2=O)cc1` (stereo not given) the Potency was “inactive”.
For `Cc1cc(NC(=O)CSCc2ccccc2C)no1`, the Potency was “inactive”.
In the case of `O=C1CN(C(=O)COc2c(Cl)cccc2Cl)c2ccccc2N1`, the Potency is reported as “inactive”.
For `CCc1ccc(CNC(=O)C2CCN(c3nnc(C)c4c(C)n(-c5ccc(C)cc5)nc34)CC2)cc1`, the Potency was 5.17 µM (active).
For `O=C(Nc1ccc(S(=O)(=O)Nc2ncccn2)cc1)c1cncc(Br)c1`, the Potency was “inactive”.
For `COc1ccc(C(=O)Nc2cccnc2)cc1C(=O)Nc1cccnc1`, the Potency was “inactive”.
In the case of `COC(=O)c1sccc1NN1C(=O)c2ccccc2C1=O`, the Potency is reported as “inactive”.
In the case of `O=C(Cc1ccc(F)cc1)NC1CCCC1`, the Potency is reported as “inactive”.
For `COc1ccccc1Nc1ncnc2c1oc1ccccc12`, the Potency was 11.6 µM (active).
In the case of `CNC(=S)N/N=C/c1ccc(N2CCOCC2)s1`, the Potency is reported as 3.26 µM (active).
For `CCNC(=O)c1c(O)c2cccc3c2n(c1=O)CC3`, the Potency was 23.1 µM (active).
In the case of `CC1CC(C)CN(CCCNC(=O)Cn2ncc3c([nH]c4ccccc43)c2=O)C1` (stereo not given), the Potency is reported as “inactive”.
For `Cc1cc(=O)oc(C)c1C(=O)NCCN(C)Cc1ccccc1`, the Potency was “inactive”.
With `CO/N=C(\C(=O)N[C@@H]1C(=O)N2C(C(=O)O)=CCS[C@H]12)c1csc(N)n1` the Potency was “inactive”.
For `COc1cccc(CNC(C)C(=O)Nc2ccc(S(=O)(=O)N3CCCC3)cc2)c1` (stereo not given), the Potency was “inactive”.
For `O=C(O)[C@@H]1CCCN1c1ncnc2sc3c(c12)CCC3`, the Potency was “inactive”.
For `COc1ccc(OCC(O)CNC(=O)Nc2ccc(Cl)cc2)cc1` (stereo not given), the Potency was “inactive”.
In the case of `Cc1cc(C)c2c3c(sc2n1)C(c1ccccc1)C(C#N)=C(N)O3` (stereo not given), the Potency is reported as “inactive”.
In the case of `Fc1ccccc1OCCSc1nc2ccccc2o1`, the Potency is reported as “inactive”.
For `CSC1=NN(c2ccccc2)CN(c2ccccc2)N1C`, the Potency was “inactive”.
For `COc1cccc(-c2coc3cc4oc(=O)c(CC(=O)O)c(C)c4cc23)c1`, the Potency was “inactive”.
With `CC1(c2nnc(Cc3ccccc3)o2)CC(c2ccccc2F)=NO1` (stereo not given) the Potency was “inactive”.
For `CN1CCN(C(=O)C2=C[C@H](c3ccc4c(c3)OCO4)C[C@H](OCc3ccc(CO)cc3)O2)CC1`, the Potency was “inactive”.
With `Cc1ccc(C)c(S(=O)(=O)N(C)c2ccc(OC(=O)C3CCN(C(=O)c4ccc(F)cc4)CC3)cc2)c1` the Potency was “inactive”.
In the case of `COc1ccc(N2C(=O)C(O)C2c2ccc(C)cc2)cc1` (stereo not given), the Potency is reported as “inactive”.
In the case of `O=C(c1ccc2c(c1)C(=O)N(Cc1ccncc1)C2=O)N1CCN(S(=O)(=O)c2ccc(OC(F)(F)F)cc2)CC1`, the Potency is reported as “inactive”.
With `CCOC(=O)Cc1ccc(NC(=O)Nc2c[nH]c(=O)[nH]c2=O)cc1` the Potency was “inactive”.
In the case of `O=C(NC(=O)c1ccccc1)NC(=O)c1ccccc1`, the Potency is reported as “inactive”.
For `Cc1nc2ccccn2c(=O)c1NC(=O)c1c(F)cccc1F`, the Potency was “inactive”.
In the case of `Cc1c(NS(=O)(=O)c2ccc(Cl)cc2)c(=O)n(-c2ccccc2)n1C`, the Potency is reported as “inactive”.
With `C=CC(C1=CC(=O)C=CC1=O)c1ccc(O)cc1` (stereo not given) the Potency was 1.84 µM (active).
With `Cc1cc(Br)ccc1NC(=S)NC1CCCC1` the Potency was “inactive”.
For `CCCCn1c(SCC(=O)NCCc2ccc(OC)c(OC)c2)nc2c1c(=O)n(C)c(=O)n2C`, the Potency was “inactive”.
With `c1ccc2c(c1)OCC(CNc1ncnc3nc[nH]c13)O2` (stereo not given) the Potency was 13 µM (active).
In the case of `CCC(C)[C@H](NC(=O)N1c2ccccc2NC(=O)[C@@H]1C(C)C)C(=O)N[C@@H](Cc1ccccc1)C(=O)O` (stereo not given in full), the Potency is reported as “inactive”.
In the case of `CC(=O)Oc1cccc(N2C(=O)C3CC=C(Cl)CC3C2=O)c1` (stereo not given), the Potency is reported as “inactive”.
In the case of `Cc1cccc(-n2ncc(C(=O)N3CCc4ccccc4C3)c2C2CCN(C(=O)OC(C)(C)C)CC2)c1`, the Potency is reported as “inactive”.
In the case of `Cc1cc(-c2ccc(C)c(S(=O)(=O)NC(C)Cc3ccco3)c2)on1` (stereo not given), the Potency is reported as “inactive”.
For `O=C(NCCCNC(=O)c1ccccc1Cl)c1cnccn1`, the Potency was “inactive”.
With `Cc1ccc(NS(=O)(=O)c2ccc(-c3ccc(=O)[nH]n3)o2)c(C)c1` the Potency was “inactive”.
For `Cc1ccc(CN2CCN(c3ccccc3Cl)CC2)o1`, the Potency was “inactive”.
In the case of `COc1cccc(-c2nc(S(=O)(=O)c3ccc(C)cc3)c(NCc3ccccc3)o2)c1`, the Potency is reported as 18.4 µM (active).
With `CCC(C)OC(=O)C(C)Oc1ccc(-c2ccccc2)cc1` (stereo not given) the Potency was “inactive”.
In the case of `Cc1ccc(CN(CC(=O)NC2CCCCC2)C(=O)c2csnn2)cc1`, the Potency is reported as “inactive”.
With `Cc1ccc(-n2c(C)cc(/C=N/Nc3ccc([N+](=O)[O-])cn3)c2C)c(C)c1` the Potency was 23.1 µM (active).
In the case of `CCO/C=C1\C(=O)N(c2ccc(OCC)cc2)C(=O)c2ccccc21`, the Potency is reported as “inactive”.
For `Cc1ccc(-n2nc(-c3ccco3)cc2C(=O)NCc2cccnc2)cc1`, the Potency was 18.4 µM (active).
With `O=C(NCc1ccc2c(c1)OCO2)C12CC3CC(CC(C3)C1)C2` the Potency was “inactive”.
For `COc1ccc(-c2nc(CS(=O)CC(=O)NCc3cccnc3)c(C)o2)cc1OC` (stereo not given), the Potency was “inactive”.
With `Cc1cc(C(=O)CSc2nc(N)cc(=O)[nH]2)c(C)n1CCc1ccc(Cl)cc1` the Potency was 16.4 µM (active).
With `Oc1ccc(/C=N/Nc2ccc(C(F)(F)F)cn2)cc1O` the Potency was 2.59 µM (active).
With `COc1cc(/C=N/n2c(C)n[nH]c2=S)ccc1OCc1ccccc1` the Potency was “inactive”.
With `O=C(NNc1c2ccccc2nc2ccccc12)c1cc2ccccc2cc1O` the Potency was 18.4 µM (active).
For `C#CCCCCCCCCCCCCCCCC(=O)O`, the Potency was “inactive”.
For `OCCN1CCN(C(=S)c2ccc(-c3ccccc3)cc2)CC1`, the Potency was “inactive”.
In the case of `Cc1ccc(C(=O)Nc2cccc3ncccc23)cc1[N+](=O)[O-]`, the Potency is reported as “inactive”.
For `COCCn1c(C)cc(C(=O)COC(=O)/C=C/c2cccc(OC)c2)c1C`, the Potency was “inactive”.
For `COc1ccc(CCNC(=O)CSc2nc3[nH]ncc3c(=O)n2-c2cccc(C(F)(F)F)c2)cc1OC`, the Potency was “inactive”.
In the case of `COc1ccc(C(=O)NCC(c2ccc(N(C)C)cc2)N2CCc3ccccc32)c(OC)c1` (stereo not given), the Potency is reported as 20.6 µM (active).
With `Cc1cnc(NC(=O)CSc2nnc(C)s2)s1` the Potency was “inactive”.
For `Cc1ccc2cc(CCNC(=O)c3c(-c4ccccc4Cl)noc3C)c(=O)[nH]c2c1`, the Potency was 18.4 µM (active).
For `CCS(=O)(=O)Nc1cc(C(=O)OC)ccc1C(=O)OC`, the Potency was “inactive”.
With `Cc1nn(CC(=O)NCc2ccccn2)c(C)c1[N+](=O)[O-]` the Potency was “inactive”.
In the case of `COc1ccc(Cl)cc1NC(=O)CN(C)C(=O)CNC(=O)C12CC3CC(CC(C3)C1)C2`, the Potency is reported as “inactive”.
For `O=C(Nc1cccc2c1N(C(=O)c1ccco1)CCC2)c1ccco1`, the Potency was “inactive”.
With `CN(C(=O)CSc1nc2ccccc2n1Cc1ccccc1C#N)c1ccccc1` the Potency was 18.4 µM (active).
With `COc1ccc(OC)c(C(=O)NC(CC(N)=O)c2ccc(N3CCC(N4CCCCC4)CC3)c([N+](=O)[O-])c2)c1` (stereo not given) the Potency was “inactive”.
With `Nc1nc(COC(=O)CCC(=O)c2ccc(Cl)cc2)nc(Nc2ccccc2)n1` the Potency was “inactive”.
In the case of `Cc1cccc(-n2c(Cc3cc(=O)[nH]c(=O)[nH]3)nnc2SCC(=O)Nc2cccc(C(F)(F)F)c2)c1`, the Potency is reported as “inactive”.
For `CC1CCN(C(=O)COC(=O)CCC(=O)c2cccs2)CC1`, the Potency was “inactive”.
In the case of `C=CCCN(Cc1ccccc1)S(=O)(=O)c1ccccc1Br`, the Potency is reported as “inactive”.
In the case of `CCC1=Nc2cc(C(=O)NCCCN3CCOCC3)ccc2Sc2ccc(Br)cc21`, the Potency is reported as 3.66 µM (active).
In the case of `O=C1NC(=O)C2C1C(c1ccc([N+](=O)[O-])cc1)=NN2Cc1ccccc1` (stereo not given), the Potency is reported as “inactive”.
For `O=C(OCC(=O)c1cccs1)c1ccc([N+](=O)[O-])o1`, the Potency was “inactive”.
With `O=C(CCNC(=O)c1ccc([N+](=O)[O-])cc1)NC1CCCCC1` the Potency was “inactive”.
In the case of `COc1cc(OC)c(C(=S)N2CCCC2)cc1OC`, the Potency is reported as “inactive”.
With `CCCOC(=O)Nc1sc2c(c1C(=O)OCC)CCC2` the Potency was “inactive”.
With `CO/N=C/c1cn(-c2ccc(Cl)cc2)nn1` the Potency was “inactive”.
With `COc1ccc(C(=O)NNS(=O)(=O)c2ccc(C)cc2)cc1` the Potency was “inactive”.
For `Cc1cc(C)cc(N(C(C)C(=O)Nc2c(C)n(C)n(-c3ccccc3)c2=O)S(C)(=O)=O)c1` (stereo not given), the Potency was “inactive”.
With `COc1ccc(S(=O)(=O)N2CCC(C(=O)NCCC(=O)Nc3ccccc3OC)CC2)cc1` the Potency was “inactive”.
For `COc1ccc(Nc2nc(Cl)nc(NCc3ccco3)n2)cc1`, the Potency was “inactive”.
With `Cc1ccc(-n2c(SCC(=O)c3ccccc3)nc3c([nH]c4ccccc43)c2=O)cc1` the Potency was 3.66 µM (active).
With `O=C(Nc1ccccc1)C1CCN(C(=O)c2ccc(Br)cc2)CC1` the Potency was “inactive”.
For `O=C(N/N=C/c1ccc(O)cc1)/C(=C/c1ccc([N+](=O)[O-])cc1)NC(=O)c1ccccc1`, the Potency was “inactive”.
In the case of `CCn1ccnc1CN(C)C(=O)c1cc(COc2ccc(Cl)cc2OC)on1`, the Potency is reported as “inactive”.
For `COc1ccc(-c2nn(CC(=O)NC3CCCC3)c3c2cnc2ccc(F)cc23)cc1`, the Potency was “inactive”.
With `Cn1nc(C(C)(C)C)c([N+](=O)[O-])c1C(N)=O` the Potency was “inactive”.
In the case of `C/C(CC(C)C)=N\Oc1nc(C)cc(C)n1`, the Potency is reported as “inactive”.
With `COc1ccc(C(=O)COC(=O)CCCC(=O)Nc2cc(C(F)(F)F)ccc2Cl)cc1` the Potency was “inactive”.
For `CCN(CC)S(=O)(=O)c1ccc(N(C)Cc2ccc(C(F)(F)F)cc2)nc1`, the Potency was 13 µM (active).

— PubChem BioAssay AID686978 (National Center for Advancing Translational Sciences (NCATS), 2013)
Potency is the fitted concentration of half-maximal effect.
